# Compound activity: PubChem, National Center for Advancing Translational Sciences (NCATS)
# D2 ag-1 = HTS Assay for Allosteric Agonists of the Human D2 Dopamine Receptor: Primary Screen for Agonists; 340,000 tested, 0.53% active; AID 485358, 2010; HEK293 T-REx D2 cells, calcium flux agonist mode; activation, % at 2 µM;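 active means activation over 3 SD above normal in the single-dose calcium agonist read, cut at about 30% in these data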; further: 0% is about no effect
# Target sequence (P14416 whole entry, looked up): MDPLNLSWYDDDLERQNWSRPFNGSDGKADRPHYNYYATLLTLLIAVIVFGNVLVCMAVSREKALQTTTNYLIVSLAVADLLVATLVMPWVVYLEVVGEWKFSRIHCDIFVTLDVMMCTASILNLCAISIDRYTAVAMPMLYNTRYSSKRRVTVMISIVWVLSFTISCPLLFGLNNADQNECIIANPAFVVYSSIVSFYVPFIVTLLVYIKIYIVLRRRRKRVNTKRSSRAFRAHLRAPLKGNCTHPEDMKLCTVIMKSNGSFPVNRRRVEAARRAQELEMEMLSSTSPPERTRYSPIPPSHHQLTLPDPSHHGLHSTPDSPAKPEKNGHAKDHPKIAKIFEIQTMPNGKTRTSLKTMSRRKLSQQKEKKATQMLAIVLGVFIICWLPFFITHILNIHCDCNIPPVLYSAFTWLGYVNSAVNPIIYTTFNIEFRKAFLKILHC
#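 Tetracycline-induced HEK293 T-REx cells with force-coupled D2 receptor, plated overnight at 30 C, loaded with no-wash calcium dye. After a 10 s baseline, compound was pin-added and calcium flux read kinetically for 180 s; calcium rises flagged agonists.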
# D2 PAM-1 = HTS Assay for Positive Allosteric Modulators of the Human D2 Dopamine Receptor: Primary Screen for Potentiators | D(2) dopamine receptor (Homo sapiens), P14416 | HEK293 T-REx D2, calcium flux, EC20 dopamine potentiation | potentiation, % at 10 µM | 340,000 tested, 0.34% active | AID 485347, 2010;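 active means potentiation over 3 SD above the plate norm, cut at about 30% in these data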; further: 0% is about no effect
#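 Calcium flux readout, no-wash dye, 1 read/s. Inducible HEK293 Trex D2 line, overnight 30 C. Compound alone 180 s (agonist flags), then EC20 dopamine, another 180 s to score potentiation.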
# D2 antag = HTS Assay for Allosteric Antagonists of the Human D2 Dopamine Receptor: Primary Screen for Antagonists; D(2) dopamine receptor (Homo sapiens), P14416; HEK293 TREx D2 cells, calcium flux, dopamine EC80; inhibition, % at 10 µM; AID 485344, 2010; 340,000 tested, 2% active; in the data active means inhibition above about 30%; inactive means below that, where a call was filed; further: 0% is about no effect
#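 Compounds are added to dye-loaded, induced HEK293 T-REx cells coupled to calcium release via D2; after a 3 min kinetic read an EC80 dopamine stimulus is given and fluorescence is recorded for 3 more min.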
# D2 ag-2 = Beta-Arrestin HTS for Positive Allosteric Modulators of the Human D2 Dopamine Receptor: Agonists | D(2) dopamine receptor (Homo sapiens), P14416 | 360,000 tested, 0.084% active | activation, % (no concentration beside the values) | DiscoveRx PathHunter D2 beta-arrestin, luminescence, 90 min; 100% = 57 uM dopamine signal; in the data active means activation above about 40%; inconclusive means between about 15% and that limit
#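 DiscoveRx PathHunter D2 beta-arrestin cells (2,100/well) attached overnight, then compound-stimulated 90 min at 37 C in HBSS/10 mM HEPES/0.1% Tween-20 buffer; beta-galactosidase complementation read by luminescence after 1 h at ambient temperature. Dopamine 57 uM final (EC100) as control.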
# D2 PAM-2 = Beta-Arrestin HTS for Positive Allosteric Modulators of the Human D2 Dopamine Receptor: Potentiators. DiscoveRx D2 beta-arrestin cells, luminescence, 90 min; 100% = 57 uM dopamine signal. potentiation, % (concentration not given with the values). 360,000 tested, 0.23% active. D(2) dopamine receptor (Homo sapiens), P14416; in the data active means potentiation above about 50%; inconclusive means mostly about 30% to 49%
#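 PathHunter beta-arrestin assay in DiscoveRx D2 cells. Compounds were added with an EC20 of dopamine (50 nM final) for 90 min at 37 deg C. Luminescence was read 1 h after detection reagent, with 57 uM dopamine as the EC100 control.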
# An asterisk follows results filed as active; ? = inconclusive; / = not tested or not shown. The list is not random: actives were taken first. Their share in the collection is about 2.4%.
SMILES,D2 ag-1,D2 PAM-1,D2 antag,D2 ag-2,D2 PAM-2
C1=C(c2c[nH]c3ccccc23)CCNC1,2,-16,42*,/,/
CCSc1nnc(NC(=O)c2cccn(Cc3ccc(Cl)cc3)c2=O)s1,1,-5,/,/,/
CC1CCN(CC#CCOc2ccc(Cl)cc2)CC1,1,-24,86*,-2,-2
COc1ccc(CC2c3cc(OC)c(OC)cc3CCN2C)cc1OC (stereo not drawn),/,/,/,6,-6
O=C1NC(=O)N(c2ccccc2F)C(=O)/C1=C/c1ccc(Sc2nc3ccccc3[nH]2)o1,19,10,44*,-5,-6
Cc1cccc(CS(=O)(=O)Cc2ccc(C(=O)N3CCC4(CC3)OCCO4)o2)c1,-1,11,40*,-3,16
COc1ccc(C(C)=O)cc1CN1CC=C(c2ccccc2)CC1,3,-27,78*,-1,-10
COC(COC(N)=O)C1=C(N2CC2)C(=O)C(C)=C(N2CC2)C1=O (stereo not drawn),/,/,/,?,72*
Cc1cccc(N2CCN(CCc3ccccc3)CC2)c1C,-1,10,-18,-8,-26
O=C(Nc1ccc(F)c(Cl)c1)N(Cc1ccc2c(c1)OCO2)C1CCN(Cc2ccccc2)CC1,1,-4,/,/,/
CCN1CCN(Cc2cc(Br)ccc2O)CC1,1,-21,64*,0,-40
CC(=O)N1CN2CN(C1)CN(C(C)=O)C2,2,34*,-9,-1,0
COc1ccc(-n2nnnc2C(CCc2ccccc2)N2CCC(n3c(=O)[nH]c4ccccc43)CC2)cc1 (stereo not drawn),/,/,/,?,27
CN1CCN(c2csc3ccc(F)cc3c2=O)CC1,/,17,/,/,/
Cc1ncc([N+](=O)[O-])n1CCOC(N)=O,-1,5,38*,-1,-11
Cc1cccc(CNCCc2c[nH]c3ccccc23)c1,1,-19,47*,0,-8
Cc1ccc(-n2c(/C=C/c3ccc(Br)s3)nc3ccccc3c2=O)cc1C,0,-3,/,/,/
COc1ccc(F)cc1C(=O)C1CCCN(Cc2cnc(C)s2)C1 (stereo not drawn),1,-18,17,-2,-5
Cc1cccc(Cn2cccc(C(=O)Nc3nc4ccccc4s3)c2=O)c1,1,-2,/,/,/
COc1ccc(C(=O)C2CCCN(C3CSCCSC3)C2)c(OC)c1 (stereo not drawn),1,-15,57*,2,-18
CCN(CC)CCSc1nc2ccccc2c(=O)n1-c1ccc(Cl)cc1,-4,0,/,/,/
CNc1ccc2oc(C[C@H]3O[C@@]4(CC[C@H]3C)O[C@H]([C@H](C)C(=O)c3ccc[nH]3)[C@H](C)C[C@H]4C)nc2c1C(=O)O,96*,-18,62*,-11,-16
O=C(Nc1ccc2c(c1)OCO2)c1cccn(Cc2ccc(F)cc2)c1=O,1,2,/,/,/
C[C@@H]1C[C@H]2OC(=O)C3(CO3)[C@H]2[C@H](O)[C@]2(C)C(=O)C3OC3[C@@H]12 (stereo partly drawn),0,15,41*,/,/
C[C@@H]1CC[C@H]2[C@@H](C)C(=O)O[C@@H]3O[C@@]4(C)CC[C@@H]1[C@]32OO4,0,10,3,?,64*
SMILES,D2 ag-1,D2 PAM-1,D2 antag,D2 ag-2,D2 PAM-2
CCn1cc(C(=O)NCc2ccccc2)c2ccccc21,1,-32,5,-6,-20
CCC(C(=O)Nc1ccccc1F)N1C(=O)CN=C(c2ccccc2)c2ccccc21 (stereo not drawn),1,10,/,/,/
O=C1N(c2nncs2)CCN1[N+](=O)[O-],0,12,-4,4,69*
CN1CC=C(c2c[nH]c3ccccc23)CC1,0,-22,75*,-2,-13
CCOC(=O)C1(CCc2ccccc2)CCN(Cc2cccc3c2OCO3)CC1,0,-23,47*,0,-8
Oc1cc2c(cc1CN1CCN(c3ccccc3)CC1)CCC2,0,-23,73*,-1,-40
Oc1ccc(Cl)cc1CN1CCN(Cc2ccccc2)CC1,-1,-24,32*,-2,-41
CC(=O)NC1=C(N2CC2C)C(=O)C(NC(C)=O)=C(N2CC2C)C1=O (stereo not drawn),/,/,/,10,95*
CNc1cc(N2CCNCC2)ccc1[N+](=O)[O-],0,-11,0,0,-5
O=C1c2ccccc2C(=O)N1Cc1nc2ccccc2c(=O)n1-c1ccccn1,1,5,31*,2,2
CC(C)N1CC=C(c2c[nH]c3ccccc23)CC1,/,/,/,-1,-39
N#Cc1cc2c(nc1SCC(=O)Nc1ccc(C(F)(F)F)cc1)C1CCN2CC1,/,-7,/,/,/
Cc1ccc2c(c1)C1CN(C)CCC1N2C(=O)/C=C/c1ccc2c(c1)OCO2 (stereo not drawn),0,-10,21,-2,-11
Cc1ccc(Cl)cc1NC(=O)N(Cc1ccc2c(c1)OCO2)C1CCN(Cc2ccccc2)CC1,2,-19,/,/,/
OCCN1C2CCC1CC(O)(c1ccc(F)cc1)C2 (stereo not drawn),1,-19,48*,-2,-39
O=C(Nc1ccc(Br)cc1C(=O)c1ccccc1Cl)c1ccccc1F,/,-1,/,/,/
CCN(CC)c1ccc(/C=C/[N+](=O)[O-])cc1,57*,-7,1,-4,4
COC(=O)C1=C(c2ccc(OCc3ccccc3)cc2)C[C@@H]2CC[C@H]1N2C(=O)NC1CCN(Cc2ccccc2)CC1,-1,-11,70*,2,-103
CC(C)c1ccc(NC(=O)CN2C(=O)CN=C(c3ccccc3)c3ccccc32)cc1,0,2,/,/,/
CCOC(=O)C(NC(=O)CCl)(Nc1ccc(C(O)(C(=O)OCC)C(F)(F)F)cc1)C(F)(F)F (stereo not drawn),0,3,-1,-3,-8
Cc1cccc(-n2c(CC3C(=O)Nc4ccc(C)cc43)nc3ccccc3c2=O)c1 (stereo not drawn),4,4,/,/,/
Cc1ccc(NC(=O)CN2C(=O)CN=C(c3ccccc3)c3ccccc32)c(C)c1,0,-5,/,/,/
COc1ccc(NC(=O)c2cccn(Cc3ccc(Cl)cc3)c2=O)c(OC)c1,1,/,/,/,/
Cc1nn(CC(C)C)c(Cl)c1C(=O)NC1CCCCC1,0,2,30*,-3,22
COc1ccc2[nH]cc(CCN)c2c1,34*,-4,-4,5,-48
O=C(COc1ccccc1F)N1CCN(Cc2cc(=O)n3nc(-c4ccccc4Cl)sc3n2)CC1,0,8,/,/,/
O=C1NC(=O)N(Cc2ccco2)C(=O)/C1=C/C=C/c1ccco1,7,-7,34*,-5,1
Brc1cc2c(cc1CN1CCN(c3ccccc3)CC1)OCCO2,13,-23,-1,-4,1
Cc1ccc(Cn2cccc(C(=O)Nc3nnc(C)s3)c2=O)cc1,20,9,/,/,/
